CHT inh = inhibitors of human choline transporter CHT. High affinity choline transporter 1 (Homo sapiens), Q9GZV3. CHT-expressing cells, membrane potential dye, choline response; stronger effect = lower value. B-score at 10 µM. hit rate 0.86% among 310,000. AID 488975, 2010;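 active means B-score over 3 SD under the library average, and starting fluorescence ratio not unusually high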;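 further: choline stimulus applied at its EC90 after an EC20 pre-addition; B-score computed on integrated fluorescence ratio after choline addition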
Kir21 inh = inhibitors of mouse Kir2.1 inward-rectifier potassium channel; B-score at 10 µM; HEK293-Kir2.1, FluxOR thallium flux fluorescence; stronger effect = lower value; hit rate 0.85% among 310,000; Inward rectifier potassium channel 2 (Mus musculus), P35561;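 active means fluorescence ratio B-score at or below minus 3 SD of library scores, with starting-brightness B-score within 2 SD, cut at about -4.2 in these data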;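 further: channel flux triggered by added potassium and thallium sulfate stimulus; B-score of peak minus minimum fluorescence over baseline after thallium stimulus; more negative B-score means stronger Kir2.1 block with less thallium influx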
CHT PAM = CHT positive allosteric modulators, primary screen, cell-based, membrane potential dye, choline EC20. B-score at 10 µM. hit rate 0.49% among 310,000. CHT-expressing cells; stronger effect = higher value; LV-AA mutant CHT in HEK293 cells. High affinity choline transporter 1 (Homo sapiens), Q9GZV3;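 active means initial fluorescence not abnormally high and integrated response B-score, plate-corrected, over 3 SD above library mean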
Rce1 inh = yeast Rce1p protease inhibitors, primary screen, biochemical, fluorescence, cell-free homogeneous | yeast membranes, quenched prenylated peptide cleavage fluorescence | CAAX prenyl protease 2 (Saccharomyces cerevisiae (strain ATCC 204508 / S288c)), Q03530 | hit rate 0.27% among 290,000 | calls only;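 active means fall in fluorescence gain of 50% or more versus controls, with final raw signal at or below 3038400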;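 further: plate controls were neutral control wells for no effect and wells lacking membranes for full effect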
ANO1 activ = TMEM16A chloride channel activators or potentiators, primary screen, cell-based, HTS | Anoctamin-1 (Mus musculus), Q8BHY3 | HEK293 TMEM16A/YFP-H148Q/I152L, iodide quench fluorescence; stronger effect = lower value | B-score at 10 µM | hit rate 0.3% among 340,000 | AID 623877, 2012;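 active means fluorescence-ratio B-score plate-corrected deviation score at least 3 library SD below zero, with starting fluorescence score within 5 deviations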;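 further: channel opened by trigger with iodide after compound preincubation; score built on the fluorescence ratio of max minus min over baseline; more negative score means more quench and so TMEM16A activation or potentiation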
ANO1 block = TMEM16A chloride channel inhibitors, primary screen, cell-based, HTS. Anoctamin-1 (Mus musculus), Q8BHY3. HEK293 TMEM16A/YFP iodide influx fluorescence, ionomycin. normalized B-score (activity score, 25-100; higher = stronger inhibition) at 10 µM. hit rate 1.2% among 310,000. AID 588511, 2011;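 active means ratio plate-corrected score three or more library SD toward inhibition, starting fluorescence score within five deviations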;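 further: score derived from kinetic fluorescence span divided by baseline fluorescence per well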
hERG ctr = hERG channel inhibition, counter-screen for Kir2.1 inhibitor project, cell-based, thallium flux; shares compounds with Kir21 inh; hERG-expressing cells; inhibition, % at 10 µM; hit rate 20% among 320; AID 2236, 2010;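 further: host cells are CHO cells stably expressing hERG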
KCNK9 inh = KCNK9 channel inhibition, selectivity assay for Kir2.1 inhibitor project, cell-based; shares compounds with Kir21 inh; inhibition, % at 10 µM; hit rate 5% among 320; KCNK9-expressing cells, ion flux inhibition
Kir21 ephys inh = mouse Kir2.1 channel blockers, Kir2.1 inhibitor project, cell-based, secondary, automated electrophysiology; shares compounds with Kir21 inh; Kir2.1 cells, automated patch-clamp current inhibition; inhibition, % at 25 µM; hit rate 71% among 320
The depositor's hits bear a star; i = inactive; x = no result given. Hits are enriched below; roughly 3.2% of the tested compounds scored in any of these assays. Unless noted, how the calls were made is not given here.

SMILES | CHT inh | Kir21 inh | CHT PAM | Rce1 inh | ANO1 activ | ANO1 block | hERG ctr | KCNK9 inh | Kir21 ephys inh
CN(C)c1ccc(CNc2ncnc3sccc23)cc1 | i | -0.15 | i | i | i | i | x | x | x
CCN(CC)S(=O)(=O)c1ccc(Cl)c(NC(=O)COC(=O)c2nc3nc(C)cc(C)n3n2)c1 | x | x | x | x | i | x | x | x | x
C#CCNC(=O)C1=C[C@@H](c2ccc(C#C)cc2)C[C@@H](OCc2ccc(CO)cc2)O1 | i | -6.3* | i | i | i | i | i | i | 6.4%*
OC(CNCc1ccco1)Cn1c2ccccc2c2ccccc21 (stereo not drawn) | i | -11* | i | i | i | i | 61%* | i | 25%*
CCOc1nc(C)cc(C)c1S(=O)(=O)c1cccc(Cl)c1 | i | -8.2* | i | i | i | i | i | i | 36%*
Cc1ccc(S(=O)(=O)N2CCN(C(=O)CCn3cncn3)CC2)cc1C | i | 1.4 | i | i | i | i | x | x | x
O=C(CSc1nccn1-c1ccccc1)NO | i | 0.02 | i | i | i | i | x | x | x
O=C(c1cc2ccccc2oc1=O)N(Cc1ccccc1F)C1CCS(=O)(=O)C1 (stereo not drawn) | i | 0.75 | i | i | i | i | x | x | x
COc1ccccc1NS(=O)(=O)c1cc(N/C(=N\S(=O)(=O)c2ccccc2)c2ccc(F)cc2)ccc1Cl | i | 0.41 | i | i | i | i | x | x | x
Cc1ccc(NS(=O)(=O)c2ccc(-c3cnc(C4CC4)o3)cc2)c(C)c1 | i | 0.68 | i | i | i | i | x | x | x
CC(CCc1ccccc1)NC(=O)CC(C)c1ccccc1 (stereo not drawn) | i | -8* | i | i | i | i | i | i | 38%*
CC1=CC(C)(C)N(C(=O)CSc2nnc(C)s2)c2ccc(C)cc21 | i | -7.1* | i | i | i | i | i | i | 8.3%*
Cc1ccc(C(=O)NCCN2C3=NC[C@H](C(C)C)N3C[C@H]2Cc2ccc(O)cc2)cc1Br | i | -3.3 | i | i | i | i | x | x | x
CCOC(=O)CN1C(=O)N[C@@H](c2ccccc2)C(C(=O)OC)=C1C | i | x | i | x | i | i | x | x | x
CC(C)(c1ccccc1)c1ccc(OCCCNCCO)cc1 | i | -8.6* | i | x | i | i | i | i | 59%*
COc1ccc2c(c1)cc1n2CCN=C1N | i | 0.77 | i | i | i | i | x | x | x
O=C(Nc1ccc2oc(-c3cccnc3)nc2c1)c1ccco1 | i | 0.44 | i | i | i | i | x | x | x
CCc1cccc(C)c1NC(=O)CCCSc1nc2ccccc2s1 | i | 1.1 | i | i | i | i | x | x | x
CN(C)CC#CCOC(c1ccccc1)c1ccccc1 | i | -6.3* | i | i | i | i | i | i | 45%*
CN(CCc1ccccn1)C(=O)CCC1CCCN(C(=O)c2cscn2)C1 (stereo not drawn) | i | -0.04 | i | i | i | i | x | x | x
OC(CNCCc1ccccc1)c1ccccc1 (stereo not drawn) | i | -9.7* | i | i | i | i | i | i | 50%*

From PubChem
